# Reference: PubChem BioAssay (NCATS)
# “And” between values parts separate entries of the source, which are not always exact repeats. Identical values can stand only once. Records with an inconclusive call do not appear. Entries that show only a call come without a potency. The source made the active and inactive calls. Unless noted, calls come from the whole dose curve; as a rule, active = well fitted curve in the direction sought with a large enough effect; inconclusive = small, poorly fitted or top-dose-only effect, or another doubt; inactive = no such curve, though single readings can be large; an effect the other way counts as inactive or inconclusive.
# Key:
# [1] = target: Cytochrome P450 2C9 (Homo sapiens) (UniProt P11712); experiment: Cytochrome P450 family 2 subfamily C member 9 (CYP2C9) small molecule antagonists: luciferase biochemical (cell-free) qHTS assay (AID 1645842; active = well fitted curve in the direction sought with a large enough effect in the repeat runs; an effect the other way counts as inactive or inconclusive; note: nearly all actives have a fitted effect of over 55% in size; note: potency is the fitted concentration of half-maximal effect)
# Cytochrome P450 2C9 (Homo sapiens), sequence (P11712 whole entry, looked up): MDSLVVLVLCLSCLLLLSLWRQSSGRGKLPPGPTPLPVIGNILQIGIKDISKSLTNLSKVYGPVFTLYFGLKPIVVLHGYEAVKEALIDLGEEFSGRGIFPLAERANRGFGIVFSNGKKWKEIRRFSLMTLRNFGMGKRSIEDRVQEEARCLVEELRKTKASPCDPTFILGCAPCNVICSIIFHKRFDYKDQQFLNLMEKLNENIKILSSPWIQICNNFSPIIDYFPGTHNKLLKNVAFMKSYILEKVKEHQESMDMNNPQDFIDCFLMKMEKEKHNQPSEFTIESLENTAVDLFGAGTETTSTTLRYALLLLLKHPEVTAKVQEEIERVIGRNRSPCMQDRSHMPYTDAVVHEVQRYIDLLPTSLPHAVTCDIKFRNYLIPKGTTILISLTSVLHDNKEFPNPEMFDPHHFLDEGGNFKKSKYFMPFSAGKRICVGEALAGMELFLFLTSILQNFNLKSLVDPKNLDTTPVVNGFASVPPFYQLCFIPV
# In short: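 P450-Glo CYP2C9 system: proluciferin substrate with enzyme in mix containing 0.4% BSA, 10 min at room temperature, then NADPH regeneration solution added and incubated 1 h at 37C. Detection reagent stopped reaction; luminescence read after 20 min as RLU.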
# [2] = Primary qHTS for inhibitors of nuclear receptor binding SET domain protein 2 (NSD2) in an isogenic RCH-ACV NSD2 p.E1099K mutant (9B) (AID 1645876); note: nearly all actives have a fitted effect of over 70% in size; note: potency is the fitted concentration of half-maximal effect
# [3] = Primary qHTS for inhibitors of nuclear receptor binding SET domain protein 2 (NSD2) in an RCH-ACV wild type WT cells (2C) (AID 1645877); note: nearly all actives have a fitted effect of over 70% in size; note: potency is the fitted concentration of half-maximal effect
# [4] = target: Catechol O-methyltransferase (Homo sapiens) (UniProt P21964); experiment: Confirmatory Screen for Target Class Profiling of Small Molecule Inhibitors of Methyltransferases (AID 1745852); conditions: MTase-Glo luminescence, SAH detection, recombinant enzyme; measured here: COMT max response; stronger effect = lower value
# Catechol O-methyltransferase (Homo sapiens), sequence (P21964 whole entry, looked up): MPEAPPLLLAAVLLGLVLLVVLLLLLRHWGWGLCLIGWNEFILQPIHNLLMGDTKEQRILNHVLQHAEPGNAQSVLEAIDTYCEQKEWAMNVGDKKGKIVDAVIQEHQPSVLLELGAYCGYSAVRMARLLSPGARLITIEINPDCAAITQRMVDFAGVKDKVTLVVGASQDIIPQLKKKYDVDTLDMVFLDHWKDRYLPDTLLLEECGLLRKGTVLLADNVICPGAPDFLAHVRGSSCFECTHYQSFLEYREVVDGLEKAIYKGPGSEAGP
# [5] = target: Guanidinoacetate N-methyltransferase (Homo sapiens) (UniProt Q14353); experiment: as above; conditions: activity change, negative = inhibition: at 57.3 µM (top of the series) unless noted
# [6] = target: Nicotinamide N-methyltransferase (Homo sapiens) (UniProt P40261); experiment: as above; conditions: MTase-Glo luminescence, SAH detection, recombinant enzyme; measured here: NNMT max response; stronger effect = lower value
# Nicotinamide N-methyltransferase (Homo sapiens), sequence (P40261 whole entry, looked up): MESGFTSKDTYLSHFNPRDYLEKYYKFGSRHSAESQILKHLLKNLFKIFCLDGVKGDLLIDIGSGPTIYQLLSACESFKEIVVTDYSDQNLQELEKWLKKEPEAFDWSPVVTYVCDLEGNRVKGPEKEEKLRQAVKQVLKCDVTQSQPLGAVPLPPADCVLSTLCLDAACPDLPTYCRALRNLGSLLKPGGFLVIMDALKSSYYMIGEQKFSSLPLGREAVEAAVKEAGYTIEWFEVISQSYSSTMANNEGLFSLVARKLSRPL
# [7] = target: Phenylethanolamine N-methyltransferase (Homo sapiens) (UniProt P11086); experiment: as above; conditions: MTase-Glo luminescence, SAH detection, recombinant enzyme; measured here: PNMT max response; stronger effect = lower value
# Phenylethanolamine N-methyltransferase (Homo sapiens), sequence (P11086 whole entry, looked up): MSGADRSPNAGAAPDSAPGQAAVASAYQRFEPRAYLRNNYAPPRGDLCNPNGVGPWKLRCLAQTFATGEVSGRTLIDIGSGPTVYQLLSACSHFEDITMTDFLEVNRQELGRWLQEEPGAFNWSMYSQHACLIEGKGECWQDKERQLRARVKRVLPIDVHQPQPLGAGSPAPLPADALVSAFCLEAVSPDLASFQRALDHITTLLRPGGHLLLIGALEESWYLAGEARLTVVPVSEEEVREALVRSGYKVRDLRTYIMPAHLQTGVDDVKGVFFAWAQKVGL
# [8] = target: Rap guanine nucleotide exchange factor 3 (Homo sapiens) (UniProt O95398); experiment: Confirmatory qHTS for antagonist of cAMP-regulated guanine nucleotide exchange factor 3 (EPAC1) (AID 1645880); conditions: EPAC1 Rap1B-BODIPY-GDP exchange, fluorescence; note: potency is the fitted concentration of half-maximal effect; nearly all actives have a fitted effect of over 55% in size
# Rap guanine nucleotide exchange factor 3 (Homo sapiens), sequence (O95398 whole entry, looked up): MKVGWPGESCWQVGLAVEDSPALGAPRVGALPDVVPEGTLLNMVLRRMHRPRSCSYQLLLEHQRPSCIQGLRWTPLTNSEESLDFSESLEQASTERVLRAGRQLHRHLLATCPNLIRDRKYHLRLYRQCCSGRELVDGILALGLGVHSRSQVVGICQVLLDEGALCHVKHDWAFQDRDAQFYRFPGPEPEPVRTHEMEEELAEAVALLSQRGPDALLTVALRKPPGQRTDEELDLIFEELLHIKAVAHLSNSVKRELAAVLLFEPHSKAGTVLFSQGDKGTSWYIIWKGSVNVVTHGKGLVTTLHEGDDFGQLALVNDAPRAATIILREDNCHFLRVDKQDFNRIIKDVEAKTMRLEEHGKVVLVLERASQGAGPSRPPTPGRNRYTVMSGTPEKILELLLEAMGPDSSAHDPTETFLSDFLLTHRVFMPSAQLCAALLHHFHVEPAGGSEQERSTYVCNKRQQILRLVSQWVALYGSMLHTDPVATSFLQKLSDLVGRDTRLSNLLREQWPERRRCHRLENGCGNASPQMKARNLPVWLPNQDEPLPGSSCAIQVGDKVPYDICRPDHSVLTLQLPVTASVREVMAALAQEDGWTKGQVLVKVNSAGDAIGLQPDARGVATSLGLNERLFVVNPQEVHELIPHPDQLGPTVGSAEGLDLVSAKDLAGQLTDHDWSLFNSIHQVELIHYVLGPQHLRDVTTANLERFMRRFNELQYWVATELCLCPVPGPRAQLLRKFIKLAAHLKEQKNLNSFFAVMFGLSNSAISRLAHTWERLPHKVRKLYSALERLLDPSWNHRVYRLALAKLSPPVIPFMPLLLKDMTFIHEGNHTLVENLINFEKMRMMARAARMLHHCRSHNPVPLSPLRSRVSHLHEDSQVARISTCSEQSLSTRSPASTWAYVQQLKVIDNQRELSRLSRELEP
# In short: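 Released BODIPY-GDP fluoresces less than Rap1-bound BODIPY-GDP; the signal is followed at 480/540 nm at 5-min intervals over 30 min, after 5 min at room temperature. Reactions contain 100 nM EPAC1, 250 nM RAP1B-BODIPY-GDP and 50 uM GDP; results are normalized to ATA and DMSO.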
# [9] = target: Rap guanine nucleotide exchange factor 3 (Homo sapiens) (UniProt O95398); experiment: Confirmatory qHTS for agonist of cAMP-regulated guanine nucleotide exchange factor 3 (EPAC1) (AID 1645881);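 note: EPAC1 catalysed release of BODIPY-GDP from Rap1B seen as fluorescence loss; nearly all actives have a fitted effect of over 75% in size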
# [10] = target: Rap guanine nucleotide exchange factor 4 (Homo sapiens) (UniProt Q8WZA2); experiment: Confirmatory qHTS for agonist of cAMP-regulated guanine nucleotide exchange factor 4 (EPAC2) (AID 1645884);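 note: nucleotide exchange releases bodipy-GDP from Rap1 and this lowers its fluorescence; nearly all actives have a fitted effect of over 65% in size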
# Rap guanine nucleotide exchange factor 4 (Homo sapiens), sequence (Q8WZA2 whole entry, looked up): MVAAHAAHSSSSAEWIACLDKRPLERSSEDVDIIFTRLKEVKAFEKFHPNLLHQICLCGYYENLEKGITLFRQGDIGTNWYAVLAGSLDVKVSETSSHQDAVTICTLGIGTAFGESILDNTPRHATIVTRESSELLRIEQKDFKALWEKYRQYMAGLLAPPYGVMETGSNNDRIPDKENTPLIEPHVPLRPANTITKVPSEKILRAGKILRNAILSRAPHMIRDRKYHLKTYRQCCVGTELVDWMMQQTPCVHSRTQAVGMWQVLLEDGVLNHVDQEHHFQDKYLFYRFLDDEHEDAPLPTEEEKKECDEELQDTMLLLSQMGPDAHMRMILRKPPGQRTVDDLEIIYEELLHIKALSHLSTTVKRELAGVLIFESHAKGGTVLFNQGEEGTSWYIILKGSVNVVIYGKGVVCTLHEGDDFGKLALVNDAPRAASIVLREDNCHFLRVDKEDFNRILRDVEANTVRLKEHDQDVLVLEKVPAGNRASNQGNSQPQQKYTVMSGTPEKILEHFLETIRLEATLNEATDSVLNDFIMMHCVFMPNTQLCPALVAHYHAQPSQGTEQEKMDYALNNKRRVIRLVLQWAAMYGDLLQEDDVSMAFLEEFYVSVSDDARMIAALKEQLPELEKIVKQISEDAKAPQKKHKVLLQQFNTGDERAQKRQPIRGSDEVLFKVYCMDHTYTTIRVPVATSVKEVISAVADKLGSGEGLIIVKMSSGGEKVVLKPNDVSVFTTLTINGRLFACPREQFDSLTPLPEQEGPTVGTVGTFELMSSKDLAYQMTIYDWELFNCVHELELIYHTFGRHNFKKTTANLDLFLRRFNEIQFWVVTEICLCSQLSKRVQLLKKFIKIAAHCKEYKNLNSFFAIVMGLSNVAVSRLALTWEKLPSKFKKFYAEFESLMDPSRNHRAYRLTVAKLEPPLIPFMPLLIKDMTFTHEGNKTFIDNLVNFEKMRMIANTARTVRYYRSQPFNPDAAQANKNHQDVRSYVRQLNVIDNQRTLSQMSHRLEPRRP
# [11] = target: Rap guanine nucleotide exchange factor 4 (Homo sapiens) (UniProt Q8WZA2); experiment: Confirmatory qHTS for antagonist of cAMP-regulated guanine nucleotide exchange factor 4 (EPAC2) (AID 1645885); note: potency is the fitted concentration of half-maximal effect; nearly all actives have a fitted effect of over 25% in size
# [12] = Viability counterscreen for antagonist of constitutive androstane receptor (CAR) against the NCATS DSHEA and TCM libraries (AID 1794837);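 note: compound exposure lasted 24 h before viability reading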
# In short: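 Fluorescence from CellTiter-Fluor reports live-cell protease activity in HepG2-CYP2B6-hCAR cells treated for 24 h with substances alongside 48 uM CITCO.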
# [13] = target: Nuclear receptor subfamily 1 group I member 3 (Homo sapiens) (UniProt Q14994); experiment: Primary qHTS for agonist of constitutive androstane receptor (CAR) against the NCATS DSHEA and TCM libraries (AID 1794839);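 note: HepG2 cells expressing human CAR with a CYP2B6 reporter plus PK11195 antagonist; luciferase reporter luminescence read with ONE-Glo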
# Nuclear receptor subfamily 1 group I member 3 (Homo sapiens), sequence (Q14994 whole entry, looked up): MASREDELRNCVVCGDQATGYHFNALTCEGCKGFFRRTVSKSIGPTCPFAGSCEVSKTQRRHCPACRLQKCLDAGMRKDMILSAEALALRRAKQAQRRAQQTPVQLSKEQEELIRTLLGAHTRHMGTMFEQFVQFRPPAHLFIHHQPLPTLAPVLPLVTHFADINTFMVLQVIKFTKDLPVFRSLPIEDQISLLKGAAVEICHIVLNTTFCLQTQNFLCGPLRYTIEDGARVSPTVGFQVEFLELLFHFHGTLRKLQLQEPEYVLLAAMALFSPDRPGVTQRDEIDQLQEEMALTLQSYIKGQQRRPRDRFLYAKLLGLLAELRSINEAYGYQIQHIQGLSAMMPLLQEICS
# In short: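 Cells stably carrying hCAR and a CYP2B6 reporter (HepG2 background) are seeded and allowed 5 h to adhere. Substances at multiple concentrations are added alongside 0.75 µM PK11195, and luciferase signal is measured after 24 h.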
# [14] = HepG2 viability counterscreen (readout 2: ATP content) against the NCATS DSHEA and TCM libraries (AID 1794840);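 note: HepG2 cells exposed to substances for about 24 h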
# In short: (§1)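 Cytotoxicity was assessed in HepG2 cells plated at 1,000 cells/well and exposed for about 24 hours to a concentration series. Protease activity and ATP content were measured sequentially in each well.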
# [15] = HepG2 viability counterscreen (readout 1: protease activity) against the NCATS DSHEA and TCM libraries (AID 1794841);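 note: cells exposed to compounds for about 24 h before the protease read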
# In short: as §1
smiles,measurement,setting,value
O=C(/C=C/c1c(C(=O)O)[nH]c2cc(Cl)cc(Cl)c12)Nc1ccccc1,Potency,[1],21.3 µM (active)
same,Potency,[2],inactive
same,Potency,[3],inactive
O=C(O)c1n[nH]c2c1C[C@H]1C[C@@H]21,Potency,[1],inactive
same,Potency,[2],inactive
same,Potency,[3],inactive
Cc1cc(Nc2ncc(Cl)c(Nc3ccccc3S(=O)(=O)C(C)C)n2)c(OC(C)C)cc1C1CCNCC1,Potency,[1],3.38 µM (active)
same,Potency,[2],3.25 µM (active) and 5.25 µM (active)
same,Potency,[3],2.9 µM (active) and 3.72 µM (active)
O=C(NCC(=O)N1CC[C@H](NC2CCC(O)(c3ccc(-c4ncccn4)cn3)CC2)C1)c1cccc(C(F)(F)F)c1 (stereo not given in full),Potency,[1],inactive
same,Potency,[2],inactive
same,Potency,[3],inactive
CC1(C)CC(=O)N(CCCCN2CCN(c3ncccn3)CC2)C(=O)C1,Potency,[1],inactive
same,Potency,[2],inactive
same,Potency,[3],inactive
OC[C@H]1O[C@@H](n2cnc3c2NC=NC[C@H]3O)C[C@@H]1O,Potency,[1],inactive
same,Potency,[2],inactive
same,Potency,[3],inactive
O=C(O)C[C@@H](NC(=O)c1cc(-c2ccc(-c3ccncc3)cc2)cs1)c1ccccc1,Potency,[1],26.8 µM (active)
same,Potency,[2],inactive
same,Potency,[3],inactive
COc1cc(N2CCC(O)CC2)ccc1Nc1cc(Nc2ccccc2S(=O)(=O)C(C)C)c2cc[nH]c2n1,Potency,[1],6.61 µM (active)
same,Potency,[2],inactive
same,Potency,[3],inactive
same,activity,[4],2.25%
same,"activity change, negative = inhibition",[5],0%
same,activity,[6],-6.54%
same,activity,[7],0.382%
CO[C@@H](Cc1ccc(OCCc2nc(-c3ccccc3)oc2C)c2ccsc12)C(=O)O,Potency,[1],26.8 µM (active)
same,Potency,[2],inactive
same,Potency,[3],inactive
C#Cc1cnc2[nH]c(=O)n(C(CC)CC)c2n1,Potency,[1],8.49 µM (active)
same,Potency,[2],inactive
same,Potency,[3],inactive
Cc1[nH]cnc1C1CCN(c2nc3cccc4c3n2CCC4=O)CC1,Potency,[1],9.52 µM (active)
same,Potency,[2],inactive
same,Potency,[3],inactive
same,activity,[4],1.4%
same,"activity change, negative = inhibition",[5],0.0241%
same,activity,[6],-9.9%
same,activity,[7],1.15%
CN(C)c1cccc(-c2c3c(=O)n(-c4ccccc4Cl)[nH]c3cc(=O)n2C)c1,Potency,[1],5.35 µM (active)
same,Potency,[2],inactive
same,Potency,[3],inactive
CNC(=O)c1ccc(Nc2ncc(C(F)(F)F)c(NCc3nccnc3N(C)S(C)(=O)=O)n2)cc1,Potency,[1],3.79 µM (active)
same,Potency,[2],2.58 µM (active) and 1.66 µM (active)
same,Potency,[3],2.05 µM (active) and 1.86 µM (active)
Cc1onc(-c2ccccc2)c1C(=O)N[C@@H]1C(=O)N2[C@@H]1SC(C)(C)[C@@H]2C(=O)O,Potency,[1],inactive
same,Potency,[2],inactive
same,Potency,[3],inactive
CO[C@@H]1COCC[C@@H]1N[C@@H]1CC[C@@](C(=O)N2CCc3ncc(C(F)(F)F)cc3C2)(C(C)C)C1,Potency,[1],inactive
same,Potency,[2],inactive
same,Potency,[3],inactive
CCCCC(CC)COC(=O)CC(C(=O)OCC(CC)CCCC)S(=O)(=O)O (stereo not given),Potency,[8],35.2 µM (active) and 9.93 µM (active)
same,outcome,[9],inactive
same,outcome,[10],inactive
same,Potency,[11],39.3 µM (active) and 31.2 µM (active)
CCCCCCCC(=O)O,outcome,[12],inactive
same,outcome,[13],inactive
same,outcome,[14],inactive
same,outcome,[15],inactive
Cc1c(C)c2c(c(C)c1O)CC[C@@](C)(CCC[C@H](C)CCC[C@H](C)CCCC(C)C)O2,outcome,[14],inactive
same,outcome,[15],inactive
O=C(O)Cc1nn(Cc2nc3cc(C(F)(F)F)ccc3s2)c(=O)c2nccnc12,Potency,[2],inactive
same,Potency,[3],inactive
NC(=O)c1ccc(OCC2NC(=O)C3CCCN3C2=O)cc1 (stereo not given),Potency,[2],inactive
same,Potency,[3],inactive
COc1ccc(C2=CC(=O)OC2Cc2ccc(O)cc2)c(O)c1 (stereo not given),Potency,[2],inactive
same,Potency,[3],inactive
C=CC1(C)C=C2C(O)CC3C(C)(C(=O)O)CCCC3(C)C2CC1 (stereo not given),Potency,[2],inactive
same,Potency,[3],inactive
Nc1nc(CC(=O)Nc2ccc(CCNCC(O)c3ccccc3)cc2)cs1 (stereo not given),Potency,[2],inactive
same,Potency,[3],inactive
COC(=O)C[C@@H]1C(C(=O)O)=CO[C@@H](O[C@@H]2O[C@H](CO)[C@@H](O)[C@H](O)[C@H]2O)/C1=C\COC(=O)/C=C\c1ccccc1,Potency,[2],inactive
same,Potency,[3],inactive
CC(=O)OC1C(O)C(C)=C(CCC(C)CC(=O)O)C2(C)CCCC(C)(C)C12 (stereo not given),Potency,[2],inactive
same,Potency,[3],inactive
CC12CCC3C(C)(C)C(O)CCC3(C)C1Cc1c(oc(C(=O)O)cc1=O)O2 (stereo not given),Potency,[2],inactive
same,Potency,[3],inactive
C=C1CCC2C(C)(C)CC(=O)CC2(C)C1CCC(C)CCOC(C)=O (stereo not given),Potency,[2],inactive
same,Potency,[3],inactive
Cc1nnc(C(C)C)n1C1CC2CCC(C1)N2CCC(NC(=O)C1CCC(F)(F)CC1)c1ccccc1 (stereo not given),Potency,[2],inactive
same,Potency,[3],inactive
Cn1c(=O)c2nc(/C=C/c3cccc(Cl)c3)n(C)c2n(C)c1=O,Potency,[2],inactive
same,Potency,[3],inactive
CCOc1c2c(c(OCC)c3ccccc13)C(=O)N(c1ccc(CC(=O)NS(=O)(=O)c3ccccc3)cc1)C2,Potency,[2],inactive
same,Potency,[3],inactive
CC1CCC2(C(=O)OC3OC(CO)C(O)C(O)C3O)CCC3(C(=O)O)C(=CCC4C5(C)CCC(OC6OC(C)C(O)C(O)C6O)C(C)(C)C5CCC43C)C2C1C (stereo not given),Potency,[2],inactive
same,Potency,[3],inactive
C=CC(C)(C)C1(CC2NC(=O)C3CCCN3C2=O)C(=O)Nc2cc3c(cc21)C=CC(C)(C)O3 (stereo not given),Potency,[2],inactive
same,Potency,[3],inactive
CCN[C@@H]1C[C@H](N)[C@@H](O[C@H]2OC(CN)=CC[C@H]2N)[C@H](O)[C@H]1O[C@H]1OC[C@](C)(O)[C@H](NC)[C@H]1O,Potency,[2],inactive
same,Potency,[3],inactive
CCOC(=O)c1ccnc(CNCC(=O)N(CC)CCN(C)C)c1,Potency,[2],inactive
same,Potency,[3],inactive
